This is an account of results in PubChem BioAssay AID493035 (The Scripps Research Institute Molecular Screening Center, 2011).

Hit rate of the full screen: of about 2,000 compounds, about 45 (2%) were called active.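 The calls were made as follows: active = inhibition above the mean of all tested compounds plus 3 SD (cut at about 49% in these data); inactive = the rest.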 Only a selection was taken, and actives are over-represented in it overall.

Chain of Perilipin-5 (Homo sapiens) + 1-acylglycerol-3-phosphate O-acyltransferase ABHD5 (Homo sapiens) (Q00G26 whole entry, looked up): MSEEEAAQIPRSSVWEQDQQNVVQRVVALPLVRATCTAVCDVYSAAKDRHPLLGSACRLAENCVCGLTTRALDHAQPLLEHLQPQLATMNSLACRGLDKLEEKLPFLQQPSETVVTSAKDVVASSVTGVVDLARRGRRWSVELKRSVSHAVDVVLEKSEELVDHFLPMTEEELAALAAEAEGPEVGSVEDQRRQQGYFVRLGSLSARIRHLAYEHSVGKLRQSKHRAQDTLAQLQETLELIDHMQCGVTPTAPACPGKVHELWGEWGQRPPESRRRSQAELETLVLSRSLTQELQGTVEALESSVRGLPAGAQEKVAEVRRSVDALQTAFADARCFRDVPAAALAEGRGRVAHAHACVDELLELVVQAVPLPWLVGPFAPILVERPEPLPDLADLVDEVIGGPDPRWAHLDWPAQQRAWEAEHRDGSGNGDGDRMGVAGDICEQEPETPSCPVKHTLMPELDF
Chain of Perilipin-5 (Homo sapiens) + 1-acylglycerol-3-phosphate O-acyltransferase ABHD5 (Homo sapiens) (Q8WTS1 whole entry, looked up): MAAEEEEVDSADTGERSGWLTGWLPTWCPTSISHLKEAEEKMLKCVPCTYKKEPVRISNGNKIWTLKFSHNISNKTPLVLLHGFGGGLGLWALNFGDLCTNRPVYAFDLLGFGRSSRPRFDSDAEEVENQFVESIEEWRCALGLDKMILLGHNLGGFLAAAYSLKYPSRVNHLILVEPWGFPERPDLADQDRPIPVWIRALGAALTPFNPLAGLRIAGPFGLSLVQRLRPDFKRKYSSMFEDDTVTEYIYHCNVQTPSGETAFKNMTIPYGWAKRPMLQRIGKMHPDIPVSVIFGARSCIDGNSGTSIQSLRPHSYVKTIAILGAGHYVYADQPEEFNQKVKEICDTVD

The assay has as its target Perilipin-5 (Homo sapiens) + 1-acylglycerol-3-phosphate O-acyltransferase ABHD5 (Homo sapiens) (UniProt Q00G26+Q8WTS1). The assay can be described thus: ABHD5-PLIN5 interaction inhibitors, pilot screen, cell lysate, split luciferase complementation, luminescence, NIH validation set (AID 493035).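 Also: 0% = DMSO only wells while the 100% control is not stated.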 The note with it: split G. princeps luciferase complementation, lysates, 4 h, at 7.9 µM, stronger effect = higher value.
With `O=C1C=Cc2ccccc2C1=O`, the inhibition is 59.1% (active).

In the case of `NCC1(c2ccc3c(c2)OCCO3)CCCC1`, the inhibition was -7.35% (inactive).

Take `O=c1c2ccccc2[se]n1-c1ccccc1`: the inhibition is 95.1% (active).

On to `COc1cc(/C=C2\C(=O)NC(=O)N(c3ccccc3)C2=O)c([N+](=O)[O-])cc1OC`, for which the inhibition is 63.5% (active).

Regarding `CCOc1ccc(N2C(=O)NC(=O)/C(=C\c3cc(OC)c(OC)cc3[N+](=O)[O-])C2=O)cc1`, the inhibition is 66.2% (active).

For the compound `S=C1NCCN1`, the inhibition is -0.74% (inactive).

For the compound `CCOC(=O)c1cc2c(cn1)[nH]c1ccccc12`, the inhibition is -11.3% (inactive).

As to `CC[C@@H](CO)NC(=O)[C@@H]1C=C2c3cccc4c3c(cn4C)C[C@H]2N(C)C1`, the inhibition is 1.19% (inactive).

`CC[C@]12C=CCN3CCC4(c5cc(Br)c(OC)cc5N(C)C4[C@@](O)(C(=O)OC)[C@@H]1OC(C)=O)C32` (stereo not given in full): the inhibition was -5.38% (inactive).

As to `C[N+](C)(C)Cc1ccccc1`, the inhibition is -2.04% (inactive).

With `O=C1C(=O)c2ccccc2-c2ccccc21`, the inhibition is 69.8% (active).

For the compound `CC12CCC3C(CC=C4CC(O)CCC43C)C1C/C(=C\c1cccc(F)c1)C2=O` (stereo not given), the inhibition was -0.83% (inactive).

Take `C[C@H]1CCC/C=C/C2C[C@H](O)CC2[C@H](O)/C=C/C(=O)O1` (stereo not given in full): the inhibition is -14.2% (inactive).

As for `CC(Cc1ccccc1)NCC(=O)Nc1cc(N(C)C)nc2ccccc12` (stereo not given), the inhibition was 2.7% (inactive).

As to `Cc1cc2c(C(C)C)c(O)c(O)c(C=O)c2c(O)c1-c1c(C)cc2c(C(C)C)c(O)c(O)c(C=O)c2c1O`, the inhibition was 50.7% (active).

With `COc1ccc2c(c1)CC1(CN2C)C(=O)NC(=O)N(CCc2ccccc2)C1=O` (stereo not given), the inhibition is 3.64% (inactive).

On to `O=c1c2ccccc2nc(/C=C/c2ccc3c(c2)OCO3)n1-c1ccccc1`, for which the inhibition was 2.37% (inactive).

Consider `Clc1ccc(COC(Cn2ccnc2)c2ccc(Cl)cc2Cl)c(Cl)c1` (stereo not given), for which the inhibition is 4.9% (inactive).

For `CCN(CC)CCOC(=O)C(O)(c1ccccc1)c1ccccc1`, the inhibition is 0.42% (inactive).

As for `C[C@]12CC[C@@H](O)C[C@@H]1CC[C@@H]1[C@@H]2CC[C@]2(C)[C@@H](O)CC[C@@H]12`, the inhibition was -3.26% (inactive).

Consider `CC12CN3CC(C)(CN(C1)C31CCOCC1)C2=O`, for which the inhibition was -15.3% (inactive).

Take `COc1ccc(-c2nc3ccccc3c(=O)o2)cc1`: the inhibition was -1.16% (inactive).

On to `Cc1ccsc1C(=O)C1CCCN(Cc2cc3ccccc3o2)C1` (stereo not given), for which the inhibition is -2.51% (inactive).

Turning to `Cc1nc2ccccc2c(=O)n1-c1ccc(C(=O)O)cc1`, the inhibition was 7.89% (inactive).

Consider `C[N+]1(C)C2CCC1CC(OC(=O)C(CO)c1ccccc1)C2` (stereo not given), for which the inhibition was -3.97% (inactive).

Turning to `COc1ccc(OC)c([C@@H](O)[C@H](C)NC(C)(C)C)c1`, the inhibition was 2.3% (inactive).

As to `COc1ccccc1CN1CCCCC1c1cccnc1` (stereo not given), the inhibition was -4.35% (inactive).

Consider `C[C@H]1CCCC(=O)CCCCCc2cc(O)cc(O)c2C(=O)O1`, for which the inhibition was 6.49% (inactive).

In the case of `CCOC(=O)C(C)Oc1cc(C)cc2oc(=O)c3c(c12)CCCC3` (stereo not given), the inhibition is 6.91% (inactive).

For `CCN1CC2(COC(=O)c3ccccc3N)CCC(OC)C34C5CC6C(OC)CC(O)(C5C6OC)C(O)(C(OC)C23)C14` (stereo not given), the inhibition was 0.04% (inactive).

With `COP(=S)(OC)SCN1C(=O)c2ccccc2C1=O`, the inhibition is 93.3% (active).

For the compound `CC12CN3CC(c4ccccc4)(CN(C1)C31CCCCC1)C2=O`, the inhibition is -2.32% (inactive).

As for `Cc1ccc(/C=C2/C(=O)NC(=O)N(C)C2=O)cc1`, the inhibition is 7.85% (inactive).

On to `C[C@]12CC[C@@H](O)C[C@@H]1CC[C@@H]1[C@@H]2CC[C@]2(C)C(=O)CC[C@@H]12`, for which the inhibition is -8.46% (inactive).

In the case of `Cc1ccc(-n2c(C)cc(/C=C3/C(=O)NC(=O)N(C)C3=O)c2C)cc1`, the inhibition is 33.2% (inactive).

Usually inhibition stands for the relative decrease from the control value, in per cent.
